# Screening data: PubChem BioAssay, National Center for Advancing Translational Sciences (NCATS)
# The list is not random: actives were taken first. Their share in the collection is about 7.9%.
# MARV entry inh – Marburg virus entry inhibition; Marburg virus pseudotyped entry inhibition, cell reporter; Potency, µM (highest dose often 37.8 µM), without a hit: top-dose activity change, negative = inhibition, usual class: inhibitors; 300,000 compounds, 1.8% hits; AID 540276; calls by dose curve; tested in HEK293 cells; note: potency is the fitted concentration of half-maximal effect
# HCV inhibitor – inhibitors of hepatitis C virus infection; Huh7.5.1 HCVcc-Cre infection, luciferase reporter, 44 h; Potency, µM (doses to about 41.8 µM), inactives show at the top dose activity change, negative = inhibition, usual class: inhibitors; 340,000 compounds, 3.4% hits; AID 651820; active = well fitted inhibition curve with a large enough effect; inconclusive = small, poorly fitted or top-dose-only effect, or another doubt; inactive = no such curve, though single readings can be large or run the other way; note: potency is the fitted concentration of half-maximal effect
#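 Compounds are dispensed onto cells plated 4 h earlier at 1,000 per well, with HCVcc-Cre virus (about 0.5 moi) added next. Following 44 h of culture, luminescent signal is measured for 15 sec after 15 min with substrate at room temperature.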
# FMDV antiviral – antivirals against foot and mouth disease virus. FMDV antiviral cell-based qHTS. 410,000 compounds, 1.2% hits. Potency, µM (top dose mostly 57.9 µM), for inactives: at the highest dose activity change, negative = inhibition, usual class: inhibitors. AID 1159524; calls by dose curve; tested in HEK293T cells; note: read-out not given here; potency is the fitted concentration of half-maximal effect; nearly all actives have a fitted effect of over 45% in size
# HCMV antiviral – inhibitors of human cytomegalovirus. AID 1259415. 410,000 compounds, 4.5% hits. activity change, negative = inhibition, % at 57.5 µM. HFF cells, HCMV-luciferase reporter, 72 h; active compounds read low; in the data active = activity change below about -60%; inconclusive = no clear call, values can overlap the other calls; inactive = above about -39%
#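 Compounds were evaluated in HFFs infected with an HCMV luciferase reporter virus (MOI 1 PFU/cell). Luciferase in lysates collected 72 h post infection served as the replication measure.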
# Lassa entry inh – inhibitors of Lassa virus binding or cell entry; Lassa virus pseudotype entry inhibition, cell reporter; Potency, µM (highest dose often 37.9 µM), for the others: top-dose activity change, negative = inhibition, most hits filed as inhibitors; 300,000 compounds, 1.2% hits; calls by dose curve; tested in HEK293 cells; note: potency is the fitted concentration of half-maximal effect; nearly all actives have a fitted effect of over 50% in size
# Numbers without * were called inactive; ? = inconclusive; . = no result shown; ! = a repeat was not active; [ ] = dose if it differs, or a comment. % is set by controls: 0 for no effect and ±100 for the full control effect.
SMILES,MARV entry inh,HCV inhibitor,FMDV antiviral,HCMV antiviral,Lassa entry inh
Cc1ccc(OCCCCCCN2CCNCC2)cc1,14µM*,?,5%,53,5%
Cc1ccc(N(CCCCN2C(=O)c3ccccc3C2=O)C(=O)c2ccc(Cl)s2)cc1,1%,?,0%,-62*,?
COC(=O)c1ccc(-n2c(C)cc(C(=O)COC(=O)C3=COCCO3)c2C)cc1,0%[46.1 µM],9%,-16%,-66*,14%[46.1 µM]
CCC1=NN(C(=O)c2cccc(Br)c2)C(O)(c2ccc(Br)cc2)C1 (stereo not given),?,16µM*,0%,-71*,2%
Clc1nc(-c2cccnc2)nc2scc(-c3ccccc3)c12,-3%,?,14%,?,-1%
CCOC(=O)CN1C(=O)/C(=C2\SC(=S)N(NC(=O)c3cccnc3)C2=O)c2ccccc21,.,11%,-21%,3,.
Cc1cccc[n+]1CC(=O)/C=C1\N(C)c2ccccc2C1(C)C,?,-30%,?,-95*,?
Cc1cc(N2CCN(C)CC2)ccc1NC(=O)c1c2c(nc3ccccc13)CCN(Cc1ccccc1)C2,?,2µM*,-10%,.,?
CC1=Nc2cc(C(=O)NCCc3ccc(Cl)cc3)ccc2Sc2c(C)ccc(C)c21,?,.,-27%,-88*,?
Cc1ccc(-c2noc(-c3ccc(N4CCCCC4)c([N+](=O)[O-])c3)n2)cc1,?,.,?,-34,0%[46.1 µM]
COc1ccc(C2C3=C(COC3=O)Oc3cc4c(cc32)OCO4)cc1OC (stereo not given),-4%,6%,-20%,-24,-11%
Cc1cccc2cc(CNCCCN3CCCC3=O)c(N3CCN4CCCC4C3)nc12 (stereo not given),.,.,4%,.,.
CCOC(=O)c1c(NC(C)=O)sc2c1CCC(C=NCCCN(CC)CC)=C2Sc1ccccc1,?,7.9µM*,?,.,?
CCCNCC1C(Oc2ccc(Cl)cc2Cl)C(=O)N1c1cccc(C)c1C (stereo not given),.,32µM*,?,-90*,.
CCOc1ccc(C(=O)NCc2ccccn2)cc1,-3%,23%,63%,29,-2%
Cc1cccc(C(=O)NC(=S)Nc2ccc(Cc3ccncc3)cc2)c1,-14%,?,-5%,?,-13%
O=C(Nc1ccccc1NC(=O)NC1CCCCC1)NC1CCCCC1,4.6µM*,13µM*,54%,-106*,13µM*
COc1ccc2[nH]cc(CCNCc3cccnc3)c2c1,.,7%,0%,-13,.
CN(C)S(=O)(=O)c1cccc(NC(=O)Cc2ccc(Cl)cc2)c1,-17%,4%,?,?,13µM*
COc1ccc(-c2nc(CN3CCN(c4ccccc4OC)CC3)c(C)o2)cc1,?,?,28µM*,?,-23%
O=C(CNc1ccccc1)N/N=C/c1c(O)ccc2ccccc12,.,10µM*,8%,-89*,.
CCC(C)NC(=O)C1CCN(C(=O)c2cc3sccc3n2Cc2ccc(Cl)cc2)CC1 (stereo not given),?,.,14µM*,.,.
CCOC(=O)c1sc(NC(=O)Nc2ccccc2Cl)cc1C,?,?,-1%,-74*,7.9µM*
O=C1N[C@@H](Cc2ccccc2)C(=O)N2[C@H]3Nc4ccccc4[C@@]3([C@]34C[C@H]5C(=O)N[C@@H](Cc6ccccc6)C(=O)N5[C@H]3Nc3ccccc34)C[C@@H]12,.,-24%,?,.,.
COc1ccc(C)cc1N=Nc1ccc(O)c2ncccc12,.,?,-23%,-100*,.
SMILES,MARV entry inh,HCV inhibitor,FMDV antiviral,HCMV antiviral,Lassa entry inh
Oc1ccc(Cl)cc1CNCc1ccc(C(F)(F)F)cc1,.,23%,-14%,-30,.
O=c1[nH]c(-c2ccccn2)nc2sc(-c3ccccc3)cc12,?,1.6µM*,-67%,-112*,2.2µM*
COc1cc2nc(Cl)nc(N3CCCCC3)c2cc1OC,?,-24%,-28%,15,?
Cc1cc(SCC(=O)NN)c2cc(Br)ccc2n1,-10%[46.1 µM],3%,27%,-66*,?
CC(C)C(=O)N[C@@H]1CCCN1C(=O)/C=C\c1ccccc1,-47%[14.2 µM],.,.,.,.
O=c1[nH]c2ccccc2nc1C(F)(F)F,-2%[46.1 µM],17%,6%,11,2%[46.1 µM]
Nc1ccc(N(c2ccccc2)c2ccc(N)cc2)cc1,?,10µM*,?,?,-17%
COc1ccc(O)c(CN2CCC3(CCC(CNC(=O)C4CCCO4)O3)CC2)c1 (stereo not given),.,.,-8%,.,.
CCCNC(=O)N1CC2(CN(C(C)=O)C2)c2c(n(C)c3cc(OC)ccc23)[C@H]1CO,.,.,.,3,.
COc1ccc(-c2cccc(-c3cc(=O)oc4cc(OC)cc(OC)c34)c2)cc1,.,?,-26%,-73*,.
Cc1ccc(COc2ccccc2-c2cc(C(=O)N/N=C/c3cccnc3)[nH]n2)cc1,?,?,?,-2,8.9µM*
FC(F)(F)c1cccc(-c2cc3c(Nc4ccncc4)nccc3[nH]2)c1,.,.,.,-15,.
CC(C)[C@@H](C(=O)NC1CC1)N1C(=O)N2CCc3c([nH]c4ccccc34)[C@@]2(C)C1=O,.,-23%,-27%,55,.
Cc1nc2c(cnn2-c2ccccc2Cl)c(=O)n1-c1ccc(C(C)C)cc1,15µM*,?,?,-60*!,9.2µM*
CCOC(=O)c1cnc(-n2nc(C)cc2C)nc1NNc1ncc(-c2ccccc2)cn1,11µM*,?,-20%,.,?
CN(c1cccc(NC(=O)CN(c2cccc(Cl)c2)S(=O)(=O)c2ccccc2)c1)S(C)(=O)=O,?,11µM*,0%,?,?
CCN(CC)S(=O)(=O)c1ccc(/C=C/C(=O)Nc2ccc(N3CCOCC3)cc2)cc1,-6%,13µM*,?,-83*,.
Cc1[nH]c2ccccc2c1C(=O)COC(=O)c1cccc(S(=O)(=O)N2CCCCC2)c1,?,?,-4%,-78*,?
COc1ccc(C)cc1NC(=O)n1ncc2cc(Cl)ccc21,.,3%,-5%,.,.
CCOCCCn1c(SCC(=O)NCc2ccccc2)nc2c(sc3ccccc32)c1=O,.,.,-24%,?,-8%[46.1 µM]
O=C(Nc1ccc(Oc2ccccc2)nc1)C1CCN(Cc2cccc(F)c2)CC1,?,.,?,-69*,-15%
CC(=O)NCCOc1cccc2ccccc12,21%,?,32%,91,-3%
COc1ccc(Nc2nc(Cl)nc(N3CCN(c4ccc(OC)cc4)CC3)n2)cc1,.,.,.,-34,.
O=C1C=CC(=O)N1c1ccccc1N1C(=O)C=CC1=O,?,?,?,0,11µM*
CC(C)c1nc2ccc(C(=O)NCCCN3CCN(c4cccc(Cl)c4)CC3)cc2o1,.,.,0%,?,3%[46.1 µM]
CCC(C)(C)n1nnnc1CN1CCN(C(c2ccccc2)c2ccccc2)CC1,-30%,?,?,3,13µM*
NC(=O)c1oc2ccccc2c1NC(=O)c1ccc(F)cc1,.,?,-25%,83,.
